CSC inhib – cancer stem cell viability inhibitors, primary screen, luminescence. cancer stem cell-like cells viability. inhibition, % at 7.5 µM. actives 1.1% (n = 300,000). AID 2717, 2010; in the data active = inhibition above about 75%; inconclusive = no clear call, values can overlap the other calls; tested in HMLE shEcad cells
PP1 counter – PP1-alpha phosphatase inhibitors, primary screen, counter-screen for PP5 inhibitor project, biochemical, fluorescence, OMFP substrate, single point | Serine/threonine-protein phosphatase PP1-alpha catalytic subunit (Homo sapiens), P62136 | actives 0.9% (n = 320,000) | AID 2235, 2010 | inhibition, % at 6.7 µM | purified PP1alpha;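 active = inhibition above the mean inhibition of all tested compounds plus 3 SD, computed separately for each screening campaign, cut at about 15% in these data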
Beta cell apopt – inhibitors of cytokine-induced beta cell apoptosis, primary screen, luminescence; INS-1E cytokine-induced death, ATP luminescence, 48 h; percent of positive-control rescue, neutral wells zero; protection from apoptosis, % (no concentration beside the values); actives 0.8% (n = 300,000);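 active = Every replicate reaches about 75%, or at least half do and their mean reaches it too, limit read from the data; inconclusive = At least half of replicates reach the limit but their mean does not; inactive = Under half of replicates reach the limit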;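 also: 0% = cytokine-treated negative control wells and 100% = positive control rescue; higher means more ATP so stronger rescue from cytokine killing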
Mdm2 MdmX PPI – inhibitors of human Mdm2-MdmX association, primary screen, cell-based, luminescence, split luciferase, SaOS-2, uHTS | Protein Mdm4 (Homo sapiens) + E3 ubiquitin-protein ligase Mdm2 (Homo sapiens), … | SaOS-2 split-luciferase Mdm2/MdmX complementation | inhibition, % at 8 µM | actives 3% (n = 330,000) | AID 485346, 2010;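 active = inhibition of at least 50% at 8 µM in the primary screen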
Target sequence (O15151 whole entry, looked up): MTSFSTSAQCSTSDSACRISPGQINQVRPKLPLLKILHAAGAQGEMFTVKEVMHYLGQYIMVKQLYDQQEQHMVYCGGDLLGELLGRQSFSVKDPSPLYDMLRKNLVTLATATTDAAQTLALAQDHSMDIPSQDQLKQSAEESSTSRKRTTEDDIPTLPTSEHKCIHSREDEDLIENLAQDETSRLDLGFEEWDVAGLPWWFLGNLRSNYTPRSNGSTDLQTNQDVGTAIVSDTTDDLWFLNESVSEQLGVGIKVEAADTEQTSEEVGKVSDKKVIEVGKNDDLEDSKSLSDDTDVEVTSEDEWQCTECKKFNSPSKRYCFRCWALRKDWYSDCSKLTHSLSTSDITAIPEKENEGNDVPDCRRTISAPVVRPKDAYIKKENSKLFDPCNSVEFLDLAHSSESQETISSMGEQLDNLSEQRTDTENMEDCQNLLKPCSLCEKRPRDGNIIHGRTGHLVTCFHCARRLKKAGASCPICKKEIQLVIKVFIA
Target sequence (Q00987 whole entry, looked up): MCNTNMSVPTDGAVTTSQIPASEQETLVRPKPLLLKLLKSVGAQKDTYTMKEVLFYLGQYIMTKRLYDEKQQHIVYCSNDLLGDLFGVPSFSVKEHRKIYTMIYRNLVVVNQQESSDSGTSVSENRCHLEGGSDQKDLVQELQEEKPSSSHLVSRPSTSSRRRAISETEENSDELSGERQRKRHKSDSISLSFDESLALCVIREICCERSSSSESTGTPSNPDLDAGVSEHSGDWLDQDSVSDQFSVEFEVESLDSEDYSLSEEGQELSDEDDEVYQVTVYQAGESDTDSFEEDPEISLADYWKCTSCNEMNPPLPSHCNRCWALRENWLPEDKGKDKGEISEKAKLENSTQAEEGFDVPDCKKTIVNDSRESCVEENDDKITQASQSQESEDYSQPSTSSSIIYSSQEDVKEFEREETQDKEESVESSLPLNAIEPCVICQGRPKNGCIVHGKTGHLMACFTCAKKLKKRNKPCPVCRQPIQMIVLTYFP
Calb FLC – C. albicans growth inhibition with fluconazole, primary screen, CaCi-2 strain, Alamar Blue fluorescence | C. albicans CaCi-2 (fluconazole-resistant clinical isolate) + fluconazole, 48 h | actives 0.57% (n = 300,000) | growth inhibition, % (no concentration beside the values);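 active = growth inhibition above about 58% in most replicates, limit read from the data, passing the limit was not always enough; inconclusive = exactly half the replicates above a set limit; inactive = most replicates below a set limit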;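 also: all wells also contain fluconazole at 8 µg/ml as a sub-toxic cotreatment; 0% = median of DMSO wells and 100% = median of geldanamycin control wells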
PP5 primary – PP5 phosphatase inhibitors, primary screen, biochemical, fluorescence | Serine/threonine-protein phosphatase 5 (Homo sapiens), P53041 | purified PP5c, OMFP substrate fluorescence | inhibition, % at 6.7 µM | actives 0.18% (n = 320,000) | AID 1987, 2009;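 active = inhibition above the campaign's mean inhibition across all tested compounds plus 3 SD, cut at about 9.5% in these data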;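 also: 0% = DMSO only and 100% = 100 µM cantharidin control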
Mdm2-MdmX conf – Mdm2-MdmX complex disruptors, retested hits, confirmation, luminescence, single concentration | shares compounds with Mdm2 MdmX PPI | Mdm2-MdmX binding, luminescent assay | inhibition, % at 8 µM | actives 55% (n = 10,000) | AID 489028, 2010; in the data active = inhibition above about 40%
FLuc counter – full-length luciferase signal inhibition, confirmation, counter-screen for Mdm2/MdmX interaction inhibitor project, cell-based, single concentration, SaOS-2. shares compounds with Mdm2 MdmX PPI. SaOS-2 full-length luciferase counterscreen, luminescence. inhibition, % at 8 µM. actives 77% (n = 6,200). AID 504607, 2011;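 active = mean inhibition at 8 µM reaching about 37%, which flags the compound as non-specific, limit read from the data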;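 also: p53-null SaOS-2 cells with luciferase driven by a doxycycline-inducible promoter; compound on cells about two nights before reading with doxycycline added after day one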
* = called active by the depositor; u = inconclusive; x = no result shown. A selection: hits, their analogues and other compounds. The true share with any hit is near 4.9%.

SMILES	CSC inhib	PP1 counter	Beta cell apopt	Mdm2 MdmX PPI	Calb FLC	PP5 primary	Mdm2-MdmX conf	FLuc counter
CC(C)(C)c1c(Cl)c(O)c(-c2ccccc2)c(=O)n1-c1ccccc1	x	x	x	16	-8	x	x	x
Clc1nnc(N/N=C/c2ccccc2)c2ccccc12	1	-3	6	-120	19	5	x	x
CN(C)CCOc1ccc(-c2c(-c3ccccc3)sc3ccccc23)cc1	142*	x	83*	100*	x	x	30	x
Cc1cccc(OC2CCN(Cc3c(C(=O)N4CCCC4)nc4ccccn34)CC2)c1	-10	-3	5	0	2	-1	x	x
O=C(COC(=O)c1c2c(nc3ccccc13)/C(=C/c1cccc([N+](=O)[O-])c1)CCC2)NC1CCS(=O)(=O)C1 (stereo not drawn)	67	0	11	71*	-3	2	31	x
CCN(CC)CCNC(=O)c1ccc(NC(=O)c2cccc(S(=O)(=O)N3c4ccccc4CC3C)c2)cc1 (stereo not drawn)	22	-3	-5	80*	10	2	27	x
CC1(C)CC(=O)c2sc(NC(=O)CCS(=O)(=O)c3ccccc3)nc2C1	27	-8	-25	71*	18	-1	26	x
CCC/C(O)=C1\C(=O)CC(c2ccccc2)CC1=NCCc1c(C)[nH]c2ccccc12 (stereo not drawn)	24	11	40	36	-5	7	x	x
CCOC(=O)c1sc(NC(=O)CSc2nc(-c3ccco3)cc(C(F)(F)F)n2)c(C(=O)OC)c1C	14	0	-6	73*	12	2	29	17
CCNC(=O)c1c(O)c2ccccc2[nH]c1=O	8	-4	-14	76*	11	-1	53*	76*
C=CCN=c1scc(-c2ccccc2)n1/N=C/c1ccccn1	40	6	24	79*	40	1	64*	42*
O=C(Nc1ccc(Cl)cn1)c1cccc2c(Br)cccc12	50	0	23	31	2	4	x	x
Cn1nccc1NS(=O)(=O)c1ccc(NC(=O)C(F)(F)F)cc1	-13	-2	1	30	-3	1	x	x
Cn1cc(C(=O)N/N=C/c2ccc(Br)c([N+](=O)[O-])c2)c2ccccc21	6	-1	2	51*	0	0	19	x
CC(=O)Nc1cccc(C(=O)OCC(=O)NNC(=O)c2ccc([N+](=O)[O-])cc2)c1	-13	-2	-3	12	10	-2	x	x
Cc1cc(C)nc(NC(N)=NCCc2c[nH]c3ccccc23)n1	-3	0	-3	72*	11	1	52*	54*
CCNC(=O)/C=C1\NC(C)(C)Cc2c1ccc1ccccc21	-1	0	-7	13	11	0	x	x
NC(=O)C1(C(N)=O)OC1c1ccc(Cl)c(Cl)c1 (stereo not drawn)	-11	-2	-6	5	-12	-5	x	x
Cc1ccnn1CCC(=O)O	-13	-3	-5	6	-8	0	x	x
O=C(Nc1cccc(S(=O)(=O)N2CCCCC2)c1)C1CC1	-6	-3	-3	31	x	1	x	x
CCN(CC)S(=O)(=O)c1ccc(N/N=C/c2cc(OC)ccc2O)nc1	104*	10	108*	80*	23	1	83*	23
COc1ccc(/C=N\NC(=O)c2ccccc2Cl)cc1COc1c(F)c(F)c(F)c(F)c1F	72	3	4	56*	-3	3	22	x
CCCCn1c(=O)[nH]c(=O)c2c1nc(-c1ccncc1)n2CCOC	-16	-2	-2	10	-9	4	x	x
COC(=O)CCC(=O)OC1(C)C(=O)C=C2C=C(C3CC3)N(Cc3ccc(OC)cc3)C=C2C1=O (stereo not drawn)	-23	4	-4	14	11	8	x	x
COc1ccc(C(CNC(=O)c2ccc(NS(=O)(=O)c3cccc([N+](=O)[O-])c3)cc2)N2CCOCC2)cc1 (stereo not drawn)	-2	-5	3	22	6	4	x	x
SMILES	CSC inhib	PP1 counter	Beta cell apopt	Mdm2 MdmX PPI	Calb FLC	PP5 primary	Mdm2-MdmX conf	FLuc counter
O=C(NC(=S)Nc1cc(-c2nc3ccccc3[nH]2)ccc1Cl)c1ccc2c(c1)OCO2	94*	3	89*	101*	2	0	71*	70*
COc1cc(/C=N/N=C(N)N)ccc1OCc1ccc(Cl)cc1	50	14	98*	101*	-3	2	50*	127*
COc1ccc(C2=Nn3c(nnc3-c3ccco3)SC2)cc1OC	0	3	9	55*	-1	3	16	x
O=C(c1ccc(C(F)(F)F)cc1)N1CCN(c2ccc(N3CCOCC3)nn2)CC1	29	-3	-3	6	0	0	x	x
CCOC(=O)C(CC)(CC)C(=O)/C=C/c1cccc(Br)c1	-7	1	8	97*	5	4	66*	29
O=C(CCC(=O)N1CCCCCC1)NCc1ccc(F)cc1	-7	1	-5	-14	10	-2	x	x
COc1ccc(OC)c(/C=C2\SC(=S)N(Cc3cccnc3)C2=O)c1	52	5	32	73*	30	-1	44*	49*
Cc1c(C)c2ccc(OC(C)C(=O)NCCc3c[nH]c4ccccc34)cc2oc1=O (stereo not drawn)	2	-5	3	21	4	1	x	x
CNC(=S)Nc1cccc(Cl)c1C	3	-1	-5	-1	-7	-2	x	x
COc1cc(OC)c(S(=O)(=O)Nc2ccc(C)cn2)cc1NC(C)=O	-11	4	-4	7	-6	3	x	x
C/C(=N/NC(=O)CN(c1ccccc1)S(=O)(=O)c1ccccc1)c1ccccc1O	28	3	109*	72*	2	1	60*	27
